Experimental data reported in PubChem BioAssay (EPA / NIEHS).
Records with an inconclusive call do not appear. Calls of active or inactive are those of the source. How the source made its calls, unless noted: active means hit-call score of the fitted dose curve at least 0.9, where 1 is the maximum; inconclusive means response in the unintended direction; inactive means score below 0.9.

Columns and labels:
[1] = TOX21_p53_BLA_p2_viability: Viability Assessment in the Tox21 HCT-116 p53 Agonism Beta-lactamase Assay, Phase 2 (AID 2283591);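 further: compound exposure lasted 16 h at 37 °C; actives lower the ATP signal meaning cytotoxicity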
How it was run: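 HCT-116 p53-bla cells (4000/well) rested 5 h at 37C, then received compounds in DMSO (217-fold dilution) for 16 h at 37C, 5% CO2. After the CCF4 read, CellTiter-Glo was added; ATP luminescence was read after 30 min at room temperature.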

[2] = target: Cellular tumor antigen p53 (Homo sapiens) (UniProt P04637); assay: TOX21_p53_BLA_p3_ratio: Tox21 HCT-116 p53 Agonism Beta-lactamase Assay, Ratio, Phase 3 (AID 2283596)
Sequence of Cellular tumor antigen p53 (Homo sapiens) (P04637 whole entry, looked up): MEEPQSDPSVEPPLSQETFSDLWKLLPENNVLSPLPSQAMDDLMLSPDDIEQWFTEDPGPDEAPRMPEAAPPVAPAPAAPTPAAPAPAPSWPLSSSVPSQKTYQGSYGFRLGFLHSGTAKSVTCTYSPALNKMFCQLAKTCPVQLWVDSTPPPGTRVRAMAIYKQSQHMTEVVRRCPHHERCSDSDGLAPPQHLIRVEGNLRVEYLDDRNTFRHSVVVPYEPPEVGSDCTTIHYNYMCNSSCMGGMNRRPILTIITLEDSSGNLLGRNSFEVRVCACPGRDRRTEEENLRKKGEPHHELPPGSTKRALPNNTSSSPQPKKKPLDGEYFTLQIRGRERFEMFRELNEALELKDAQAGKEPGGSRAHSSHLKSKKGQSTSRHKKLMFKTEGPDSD
How it was run: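 HCT116 p53-bla cells (4000/well) given compound in DMSO (217-fold dilution) after 5 h, incubated 16 h at 37C. CCF4-AM substrate 2 h at room temperature; 460/530 nm emission ratio, gain fitted against DMSO.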

[3] = target: Cellular tumor antigen p53 (Homo sapiens) (UniProt P04637); assay: TOX21_p53_BLA_p5_ratio: Tox21 HCT-116 p53 Agonism Beta-lactamase Assay, Ratio, Phase 5 (AID 2283599)
How it was run: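 HCT-116 cells carrying a p53-inducible beta-lactamase reporter were seeded at 4000 cells/well and dosed after 5 h with compound in DMSO (217-fold dilution). After 16 h at 37C, CCF4-AM substrate was added for 2 h, and the 460/530 nm emission ratio was scored as gain-of-signal versus DMSO.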

[4] = TOX21_p53_BLA_p5_viability: Viability Assessment in the Tox21 HCT-116 p53 Agonism Beta-lactamase Assay, Phase 5 (AID 2283600)
How it was run: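 Cells were plated at 4000/well, rested 5 h at 37C, then given compounds in DMSO (217-fold dilution) for 16 h at 37C, 5% CO2. Following the CCF4-AM beta-lactamase read, CellTiter-Glo was added and luminescence was read after 30 min at room temperature.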

[5] = target: Cellular tumor antigen p53 (Homo sapiens) (UniProt P04637); assay: TOX21_p53_BLA_p4_ratio: Tox21 HCT-116 p53 Agonism Beta-lactamase Assay, Ratio, Phase 4 (AID 2283601)
How it was run: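 HCT116 cells carrying an inducible beta-lactamase reporter were plated at 4000 cells/well, rested 5 h, then exposed to compounds in DMSO (217-fold dilution) for 16 h at 37C. CCF4-AM substrate was loaded 2 h at room temperature; 460/530 nm emission ratio scored gain-of-signal versus DMSO.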

[6] = TOX21_p53_BLA_p4_viability: Viability Assessment in the Tox21 HCT-116 p53 Agonism Beta-lactamase Assay, Phase 4 (AID 2283597);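 further: hits lower the luminescence signal meaning cytotoxicity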
How it was run: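 HCT116 p53-bla cells (4000/well) rested 5 h at 37C, then received compounds in DMSO (217-fold dilution) for 16 h at 37C, 5% CO2. CellTiter-Glo was added after the CCF4-AM read, and luminescence was read after 30 min at room temperature.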

[7] = CCTE_Harrill_HTTr_Viability_MCF7: CCTE's 6-hour Cell Viability Assessment for the High-Throughput Transcriptomics (HTTr) Platform, in MCF-7 cells cultured in DMEM + 10% fetal bovine serum, Harrill Lab (AID 2284010; active means hit-call score of the fitted dose curve at least 0.9, where 1 is the maximum; inactive means score below 0.9)
How it was run: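 Viability measured through PI dye exclusion by high-content imaging at 6 h post-dosing.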

[8] = CCTE_Harrill_HTTr_Apoptosis_MCF7: CCTE's 6-hour Apoptosis Assessment for the High-Throughput Transcriptomics (HTTr) Platform, in MCF-7 cells cultured in DMEM + 10% fetal bovine serum, Harrill Lab (AID 2284011; active means hit-call score of the fitted dose curve at least 0.9, where 1 is the maximum; inactive means score below 0.9)
How it was run: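 MCF-7 cells in DMEM + 10% fetal bovine serum were exposed to chemicals for 6 hours over an eight-point dilution series. Caspase-3/7 activation was imaged by high content imaging with CellEvent Caspase 3/7 Green; bidirectional fitting used DMSO as baseline.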

Measured: outcome

O=C(O)c1cccc(Cl)c1Cl
inactive: [1] | [2] | [3] | [4] | [5]

O=C(Nc1cccc2c(=O)cc(-c3nn[nH]n3)oc12)c1ccc(OCCCCc2ccccc2)cc1
inactive: [1] | [2] | [6] | [4]

O=C(O)CNC(=O)c1ccc([N+](=O)[O-])cc1
inactive: [1] | [2] | [3] | [4] | [5]

CC(C)[C@@H](N)C(=O)O
inactive: [1] | [2] | [3] | [4]

CC(C)CCCC(C)NC(C)C (stereo unspecified)
inactive: [1] | [2] | [3]

COc1c(O)cc2c(c1O)[C@@H]1O[C@H](CO)[C@@H](O)[C@H](O)[C@H]1OC2=O
inactive: [1] | [2] | [3] | [5]

C=CC[N+]1([C@H]2C[C@H]3[C@@H]4CC[C@H]5C[C@H](OC(C)=O)[C@@H](N6CCCCC6)C[C@]5(C)[C@H]4CC[C@]3(C)[C@H]2OC(=O)CC)CCCCC1
inactive: [1] | [2] | [6] | [4] | [5]

C[C@H](O)CN(C)C
inactive: [1] | [2] | [3] | [5]

CC[C@H]1OC(=O)[C@H](C)[C@@H](O[C@H]2C[C@@](C)(OC)[C@@H](O)[C@H](C)O2)[C@H](C)[C@@H](O[C@@H]2O[C@H](C)C[C@H](N(C)C)[C@H]2O)[C@](C)(O)C[C@@H](C)[C@@H]2N[C@@H](COCCOC)O[C@@H]([C@H]2C)[C@]1(C)O
inactive: [1] | [2] | [3] | [4] | [5]

CC[N+](CC)(CCNC(=O)C(=O)NCC[N+](CC)(CC)Cc1ccccc1Cl)Cc1ccccc1Cl
inactive: [1] | [2] | [6] | [5]

CCCc1nc(C(C)(C)O)c(C(=O)OCc2oc(=O)oc2C)n1Cc1ccc(-c2ccccc2-c2nn[nH]n2)cc1
inactive: [1] | [2] | [3]

CCCC(=O)CC
inactive: [1] | [2] | [6] | [4] | [5]

O=C(Cc1cccs1)N[C@@H]1C(=O)N2C(C(=O)[O-])=C(C[n+]3ccccc3)CS[C@H]12
inactive: [1] | [2] | [3] | [4] | [5]

O=C1OC(=O)c2ccccc21
inactive: [1] | [2] | [6] | [4] | [5]

N[C@@H](C(=O)N[C@@H]1C(=O)N2C(C(=O)O)=C(CSc3cn[nH]n3)CS[C@H]12)c1ccc(O)cc1
inactive: [1] | [6] | [3] | [4]

CCC(Cc1c(I)cc(I)c(O)c1I)C(=O)O (stereo unspecified)
inactive: [1] | [6] | [3]

CC(NN)c1ccccc1 (stereo unspecified)
inactive: [1] | [2] | [4] | [5]

O=C1OC(=O)C2CCCCC12 (stereo unspecified)
inactive: [1] | [6] | [3]

COCCOCCOCCOCCO
inactive: [1] | [2] | [3] | [5]

CCCCN1C=CN(C)C1
inactive: [1] | [6] | [3] | [4]

CCc1cnc(C(=O)O)c(C(=O)O)c1
inactive: [1] | [2] | [3] | [5]

CC(C(=O)O)c1ccc(/C=C2\CCCCC2=O)cc1 (stereo unspecified)
inactive: [1] | [2] | [4] | [5]

CC(C)CCCO
inactive: [1] | [2] | [5]

Clc1ccccc1-c1nc(-c2ccncc2)no1
inactive: [1] | [6] | [3] | [4]

C1CCC2=NCCCN2CC1
inactive: [1] | [6] | [3] | [4]

CC(C)=CC(=O)C=C(C)C
inactive: [1] | [6] | [3] | [4]

CC(C)(c1cc(Br)c(OCC(Br)CBr)c(Br)c1)c1cc(Br)c(OCC(Br)CBr)c(Br)c1 (stereo unspecified)
inactive: [1] | [6] | [3]

CC(=C(CCO)SSCC1CCCO1)N(C=O)Cc1cnc(C)nc1N (stereo unspecified)
inactive: [1] | [6] | [3]

Nc1c(CC(=O)O)cccc1C(=O)c1ccc(Br)cc1
inactive: [1] | [2] | [5] | [7] | [8]

CC(C)(Sc1cc(C(C)(C)C)c(O)c(C(C)(C)C)c1)Sc1cc(C(C)(C)C)c(O)c(C(C)(C)C)c1
inactive: [1] | [6] | [3] | [4]

CCn1cc(C(=O)O)c(=O)c2cnc(N3CCNCC3)nc21
inactive: [1] | [2] | [5]

c1cnc(N2CCN(Cc3ccc4c(c3)OCO4)CC2)nc1
inactive: [1] | [6]

CC(=O)N=c1sc(S(N)(=O)=O)nn1C
inactive: [1] | [6] | [3] | [4] | [5]
